Bioassay records from PubChem.
LRH-1 inv ag: LRH-1 (NR5A2) inverse agonists, primary screen, cell-based, luminescence, HEK293T, StAR-luciferase reporter; Nuclear receptor subfamily 5 group A member 2 (Homo sapiens), O00482; LRH-1 transfected, 24 h; inhibition, % at 3.6 µM; actives 0.13% (n = 360,000); AID 602396, 2012;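 active = inhibition above the mean inhibition of all tested compounds plus 3 SD, cut at about 73% in these data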;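 also: 0% = DMSO wells and 100% = reporter-only cells lacking LRH-1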
COUP-TFII inh: NR2F2 transcriptional activity inhibitors, primary screen, cell-based, luciferase reporter, HEK293T, luminescence | HEK293T NGFI-A luciferase reporter | inhibition, % at 8.6 µM | actives 0.7% (n = 370,000);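 active = inhibition above a per-plate cutoff, mean inhibition of test wells between control levels plus 3 SD, cut at about 38% in these data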;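 also: cells cotransfected with COUP-TFII expression vector driving the NGFI-A reporter; 0% = median of COUP-TF2 test wells and 100% = reporter-only cells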
Target sequence (P24468 whole entry, looked up): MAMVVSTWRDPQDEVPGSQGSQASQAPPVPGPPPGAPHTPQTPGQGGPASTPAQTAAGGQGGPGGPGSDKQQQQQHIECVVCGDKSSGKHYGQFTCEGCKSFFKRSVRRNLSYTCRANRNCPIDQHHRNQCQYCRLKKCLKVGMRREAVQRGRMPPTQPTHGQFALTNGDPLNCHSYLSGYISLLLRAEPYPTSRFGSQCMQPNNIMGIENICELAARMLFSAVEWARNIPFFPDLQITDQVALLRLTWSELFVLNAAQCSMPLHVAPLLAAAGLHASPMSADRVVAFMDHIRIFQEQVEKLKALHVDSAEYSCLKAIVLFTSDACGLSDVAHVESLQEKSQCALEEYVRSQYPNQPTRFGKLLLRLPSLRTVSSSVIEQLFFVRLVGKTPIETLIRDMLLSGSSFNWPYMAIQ
NCOA1 inh: SRC1 coactivator transcriptional activity inhibitors, primary screen, cell-based, luminescence | HEK293 GAL4-SRC1 luciferase reporter | actives 0.12% (n = 360,000) | Nuclear receptor coactivator 1 (Homo sapiens), Q15788 | inhibition, % at 3.6 µM;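 active = inhibition above the campaign mean plus 3 SD, with each screening campaign given its own cutoff, cut at about 60% in these data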;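 also: 0% = DMSO treated cells and 100% = gossypol at 36 µM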
NCOA3 inh: SRC3 coactivator transcriptional activity inhibitors, primary screen, cell-based, luminescence | HEK293 GAL4-SRC3 luciferase reporter | inhibition, % at 3.6 µM | actives 0.17% (n = 360,000) | AID 588352, 2011;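 active = inhibition above a per-campaign cutoff, the mean of all compounds plus 3 SD, cut at about 60% in these data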;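 also: 0% = DMSO-treated cells and 100% = gossypol-treated cells at 36 µM; higher means less SRC3-driven luciferase light from the GAL4 reporter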
SRC2 inh: inhibition of GAL4-SRC2 driven luciferase reporter, primary screen, SRC2 inhibitor project, cell-based, luminescence. Nuclear receptor coactivator 2 (Homo sapiens), Q15596. HEK293 GAL4-SRC2 luciferase reporter. inhibition, % at 9 µM. actives 0.17% (n = 370,000). AID 651957, 2012;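 active = inhibition above the mean inhibition of all tested compounds plus 3 SD, set per campaign, cut at about 52% in these data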;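 also: 0% = DMSO treated cells and 100% = cells given Gossypol at 36 µM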
GalR3 antag: GalR3 antagonists in HEK293 cells, primary screen, cell-based, fluorescence readout; Galanin receptor type 3 (Homo sapiens), O60755; HEK293 GalR3-CNG cAMP membrane potential fluorescence; galR3 body fused to GalR1 C-terminus; inhibition, % at 3 µM; actives 0.44% (n = 360,000); AID 651719, 2012;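 active = inhibition above the screen-wide average plus 3 SD, cut at about 13% in these data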;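 also: forskolin and galanin both at EC90 stimulate the cells; cAMP rise reported by CNG channel membrane potential dye signal; 0% = forskolin plus galanin with DMSO and 100% = forskolin alone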
VP16 Luc counter: Gal4-VP16 luciferase reporter inhibitors, counter-screen for COUP-TFII antagonist project, cell-based, luminescence, HEK293 | shares compounds with COUP-TFII inh | inhibition, % at 8.5 µM | actives 25% (n = 2,500); in the data active = inhibition above about 13%
NR2F2 inh conf: NR2F2 transcriptional activity inhibitors, confirmation, cell-based, luciferase reporter, HEK293, triplicate | HEK293 NGFI-A luciferase reporter, luminescence | shares compounds with COUP-TFII inh | actives 45% (n = 2,500) | inhibition, % at 8.5 µM | AID 687008, 2013;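 active = mean inhibition over three repeats above a set limit taken from the earlier primary screen, cut at about 38% in these data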;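 also: 100% = cells given the luciferase reporter alone without the COUP-TF2 vector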
Numbers without * were called inactive; . = not tested or not shown; ! = a repeat was not active. In the library only some 1.1% were active in any assay of this set; here they are far more common.

SMILES | LRH-1 inv ag | COUP-TFII inh | NCOA1 inh | NCOA3 inh | SRC2 inh | GalR3 antag | VP16 Luc counter | NR2F2 inh conf
O=NN1CCCCC1 | 21 | 12 | 12 | 28 | -20 | -8 | . | .
C[C@H]1CCC/C=C/[C@@H]2C[C@H](O)C[C@H]2[C@H](O)/C=C/C(=O)O1 | 90* | 50* | 23 | 68*! | 26 | 0 | 10 | 33
CC(=O)OC1CC(OC2C(O)CC(OC3C(O)CC(OC4CCC5(C)C(CCC6C5CC(O)C5(C)C(C7=CC(=O)OC7)CCC65O)C4)OC3C)OC2C)OC(C)C1OC1OC(CO)C(O)C(O)C1O (stereo not drawn) | 103* | 79* | 87* | 90* | 61* | 12 | 52* | 76*
CN1C(=O)[C@@]23C[C@]4(c5c[nH]c6ccccc56)c5ccccc5N(S(=O)(=O)c5ccccc5)[C@@H]4N2C(=O)[C@@H]1SS3 | . | 107* | . | . | . | . | 88* | 90*
O=C(O)c1nn(Cc2ccc(Cl)cc2)c2ccccc12 | 0 | 3 | 1 | 3 | 5 | -1 | . | .
Cc1nc(C)c(C(=O)NN=Cc2ccc(N(CCCl)CCCl)cc2)s1 | 13 | 1 | -3 | -1 | -38 | -5 | . | .
O=C(c1ccc(Cl)cc1)C1CCCN(Cc2cccc3ncccc23)C1 (stereo not drawn) | -2 | 41* | 4 | 17 | 33 | -4 | 12 | 45*
CC(=O)OC1C(=O)OCC23CCC4(C)OC4C2OC2CC(OC(=O)C=CC=CC(=O)OCCC1C)C3(C)C21CO1 (stereo not drawn) | 98* | 89* | 96* | 93* | 72* | -1 | 10 | 86*
C=CC1CN2CCC1CC2[C@@H](OC(=O)c1ccc(OC)cc1)c1ccnc2ccccc12 (stereo partly drawn) | 5 | 9 | 8 | 12 | 3 | 2 | . | .
CCCCn1c(NC(=O)c2ccco2)c(C(=O)OCC)c2nc3ccccc3nc21 | 31 | 44* | 3 | -5 | 0 | 2 | 0 | 2
CC12CC[C@H]3[C@@H](CCC4(O)C[C@H](O)CCC34/C=N/NC(=O)c3ccccc3Cl)C1(O)CCC2C1=CC(=O)OC1 (stereo partly drawn) | -1 | 7 | 8 | 11 | -19 | 3 | . | .
O=c1[nH]c2ccccc2n1C1CCN(C(c2ccccc2OC(F)(F)F)c2nnnn2Cc2ccccc2)CC1 (stereo not drawn) | -6 | 42* | 34 | 37 | 33 | -4 | 15* | 28
CC(Cc1ccccc1)NC(=O)Cc1ccc([N+](=O)[O-])cc1 (stereo not drawn) | -1 | 15 | 5 | -12 | -9 | -1 | . | .
COc1cc(C2c3cc4c(cc3CC3COC(=O)C32)OCO4)cc(OC)c1O (stereo not drawn) | 13 | -69 | 1 | 24 | -1 | 1 | . | .
Cc1ccc2nc(-c3ccc(CN4CCC(n5nnc6ccccc65)CC4)cc3)c(-c3ccccc3)nc2c1 | . | 45* | . | . | 19 | -3 | -3 | 10
CC12CCC(O)CC1CCC1C2CCC2(C)C(C3=CC(=O)OC3)CCC12O (stereo not drawn) | 99* | 72* | 82* | 84* | 47 | 30* | 45* | 72*
O=[N+]([O-])c1c(Cl)c(Cl)c(Cl)c(Cl)c1Cl | -5 | 8 | -20 | 2 | -21 | -3 | . | .
Cc1cc(C)c(S(=O)(=O)N2Cc3ccccc3-n3nncc3C2)c(C)c1 | 12 | 40* | 15 | -1 | 31 | -4 | 0 | 18
C[C@@H]1CNCCN1c1ccc(N2CC[C@@H](O)C2)c(C#N)c1 | . | 3 | . | . | 12 | -10 | . | .
O=c1[nH]c(=O)n(CCC2=CCCCC2)c(O)c1C=NC1CCN(Cc2ccccc2)CC1 | 23 | 52* | 11 | 35 | 26 | 2 | . | .
Cn1cc(C=O)c2nccnc21 | -27 | -20 | -5 | 3 | 8 | 2 | . | .
CN1Cc2cnnn2-c2ccccc2C1C#N (stereo not drawn) | 19 | 0 | 4 | 0 | 4 | -3 | . | .
CN1C2CCC1/C(=C/c1ccccn1)C(=O)/C2=C\c1ccccn1 | 3 | 63* | -51 | 50 | 65* | 1 | 68* | 85*
C[C@@H]1O[C@@H](O[C@H]2C[C@@H](O)[C@]3(CO)[C@H]4[C@H](O)C[C@]5(C)[C@@H](C6=CC(=O)OC6)CC[C@]5(O)[C@@H]4CC[C@]3(O)C2)[C@H](O)[C@H](O)[C@H]1O | 103* | . | 88* | 93* | . | . | . | .
COC(=O)C1=C(c2ccc(OC)c(OC)c2)C[C@@H]2CC[C@H]1N2C(=O)NC1CCCCC1 | -16 | 3 | 9 | 9 | -19 | -6 | . | .
